Assay results from PubChem BioAssay (NCI).
This is part of a sample that, as a whole, favours compounds with a hit. Of some 83,000 tested, about 20% had one in any assay.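 Percent growth is the endpoint: 0 to 100 indicates growth inhibition (40 means 60% inhibition), 0 means no net growth, and negative values indicate cell death.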 Calls of active or inactive are those of the source. The calls were made as follows: active = growth percent below 10; inactive = the rest.

tested on: RXF 393 renal; assay: NCI-60 one-dose screen, 48 h (100 = growth as untreated, 0 = no growth, -100 = all killed); conditions: 10 µM unless noted

Structure (SMILES)	growth
CC(=O)N1N=C(c2ccc(Cl)cc2)CC1c1c(C)nn(-c2ccccc2)c1N(C)Cc1ccccc1 (centres undefined)	72.7% (inactive)
CC1(C)CC2(C)CC(=O)C1C(C(=O)O)C2C(=O)O (centres undefined)	103% (inactive)
COc1ccc(-c2cnc(SCC(=O)Nc3ccc(-c4nc5ccccc5s4)cc3)n2-c2ccc(OC)cc2)cc1	121% (inactive)
COc1ccc2c(c1)[n+](=O)c(C(=O)/C=C/c1cc(OC)c(OC)c(OC)c1)c(C)n2[O-]	48.6% (inactive)
Nc1c(C(=O)Nc2cccc(Cl)c2)sc2nc3c(cc12)C(O)CCC3 (centres undefined)	-25.4% (active)
COc1cccc(-c2nc(-c3ccc(N)cc3)co2)c1	93.2% (inactive)
O=C(Nc1ccccc1S)c1ccccc1	125% (inactive)
COc1ccc2c(c1)c(CC(=O)[Se]C)c(C)n2C(=O)c1ccc(Cl)cc1	4.4% (active)
Nc1nc(SCc2cccnc2)c2ncn(C3OC(CO)C(O)C3O)c2n1 (centres undefined)	101% (inactive)
O=C1c2cc3c(cc2-c2c1c1ccc(Cl)cc1c(=O)n2CCCNCCO)OCO3	-78.6% (active)
N#Cc1c(NC(=O)c2ccco2)[n+]([O-])c2cc(Cl)c(Cl)cc2[n+]1[O-]	91.3% (inactive)
Cc1[nH]ccc2cc3nc4ccccc4c3cc12	17.5% (inactive)
C=C1CC[C@@H]2[C@](C)(COC(C)=O)[C@H](OC(C)=O)CC[C@@]2(C)[C@@H]1CC(NCc1ccccc1)C1=CCOC1=O (some centres undefined)	74.3% (inactive)
COC(=O)c1cc2oc(/C=N\NC(=O)c3cc4oc(C)c(C)c4[nH]3)cc2[nH]1	101% (inactive)
